Data as given in PubChem BioAssay (Tox21).
Where “and” joins values, the source holds several entries; their conditions need not be identical. Equal values may be shown once. Inconclusive results are not listed. A structure can be active in one record and inactive in another. Calls of active or inactive are those of the source. Unless noted, calls follow the shape of the dose curve; as a rule, active = well fitted curve in the direction sought with a large enough effect in the repeat runs; inconclusive = weak or mixed curves; inactive = no such curve, though single readings can be large; an effect the other way counts as inactive or inconclusive.

Legend:
[1] = qHTS assay to identify small molecule agonists of the estrogen receptor alpha (ER-alpha) signaling pathway in the presence of an antagonist - cell viability counter screen (AID 1259386);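 also: series mostly up to about 92 µM; cells exposed to compounds for 22 h at 37 °C before the viability read; nearly all actives have a fitted effect of over 30% in size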
In short: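 Read-out: CellTiter-Fluor fluorescence after 1hr reagent incubation, measured in the same wells as the luciferase readout. VM7Luc4E2 cells were exposed to 15 compound concentrations with 10.0nM ICI-182,780 for 22hr at 37C.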

[2] = biological target: Progesterone receptor (Homo sapiens) (UniProt P06401); assay: qHTS assay to identify small molecule agonists of the progesterone receptor (PR) signaling pathway (AID 1346784; calls by dose curve; also: nearly all actives have a fitted effect of over 30% in size)
In short: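 HEK 293T PR-UAS-bla reporter cells, 2% charcoal-stripped FBS; 6 hr settle at 37C/5% CO2, compound (DMSO) 16 hr, LiveBLAzer B/G FRET substrate 2 hr RT, fluorescence intensity read.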

[3] = qHTS assay to identify small molecule agonists of the progesterone receptor (PR) signaling pathway - cell viability counter screen (AID 1346799; calls by dose curve; also: nearly all actives have a fitted effect of over 45% in size; also: potency is read from the fitted curve at half-maximal effect)
In short: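 HEK293T PR-UAS-bla, 3,000 cells/well, 2% charcoal-stripped FBS; 6 h settle, compound 16 h at 37C/5% CO2; LiveBLAzer 2 h RT, then CellTiter-Glo 30 min RT, luminescence read.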

[4] = qHTS assay to identify small molecule antagonists of the TGF-beta/Smad signaling pathway - cell viability counter screen (AID 1346824); also: nearly all actives have a fitted effect of over 50% in size
In short: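 Cytotoxicity counter-screen run in the same wells as the beta-lactamase Smad reporter read: CellTiter-Glo luminescence after 30 min at room temperature. HEK 293T SBE-bla cells had 5 hr compound exposure at 37 C with TGF-beta1 (0.25 ng/mL stock).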

[5] = qHTS assay to identify small molecule agonists of the TGF-beta/Smad signaling pathway - cell viability counter screen (AID 1346829); also: top concentration of the series differs between compounds; nearly all actives have a fitted effect of over 45% in size
In short: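 Cytotoxicity counter screen: CellTiter-Glo luminescence (30 min, room temperature) measured in the SBE-bla HEK 293T reporter wells after 5 hr compound treatment at 37 C and the 2 hr substrate step.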

[6] = qHTS assay to identify small molecule agonists of the TGF-beta/Smad signaling pathway (AID 1346859; active = well fitted activation curve with a large enough effect in the signal ratio in the repeat runs, not every such curve was filed as active; the % refers to the signal ratio; also: series mostly up to about 77 µM)
In short: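 Read-out: fluorescence at 460 and 530 nm (405 nm excitation) after a 2 hr room-temperature incubation with beta-lactamase FRET substrate. SBE-bla HEK 293T cells had been treated with test compounds for 5 hr at 37 C.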

[7] = biological target: Thyrotropin-releasing hormone receptor (Homo sapiens) (UniProt P34981); assay: qHTS assay to identify small molecule antagonists of the thyrotropin-releasing hormone receptor (TRHR) signaling pathway (AID 1346877; active = well fitted inhibition curve with a large enough effect in the repeat runs, not every such curve was filed as active; also: series mostly up to about 51 µM)
In short: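 HEK293/TRHR cells, 18 h, 37 °C; Ca2+ dye 2 h; cpd 5 min RT; TRH 1 nM final; fluorescence read 3 min, 1 s intervals; 15 concs, triplicate.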

[8] = biological target: Thyrotropin-releasing hormone receptor (Homo sapiens) (UniProt P34981); assay: qHTS assay to identify small molecule agonists of the thyrotropin-releasing hormone receptor (TRHR) signaling pathway (AID 1346891; calls by dose curve;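 also: HEK293 cells expressing TRHR with calcium dye readout; series mostly up to about 58 µM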)
In short: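 HEK293/TRHR cells, 1500 per well, 18 h 37 °C; Ca dye 2 h 37 °C; pin-tool compound addition (agonist mode); kinetic fluorescence 3 min, 1 s reads; 15 concentrations, triplicate.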

[9] = Human pregnane X receptor (PXR) small molecule agonists, qHTS cell viability counter screen (AID 1346977); also: nearly all actives have a fitted effect of over 50% in size; also: potency is read from the fitted curve at half-maximal effect
In short: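 Fluorescence read-out (CellTiter-Fluor) of viability in PXR-Luc HepG2 cells, multiplexed with the luciferase agonist read. Compounds in DMSO added after 5hr plating; 24hr total exposure at 37C, 5% CO2.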

[10] = Caspase-3/7 induction in HepG2 cells by small molecules, qHTS assay (AID 1346978); also: nearly all actives have a fitted effect of over 15% in size
In short: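 Caspase-3/7 induction was measured by Caspase-Glo 3/7 luminescence (30 min, room temperature) after a 17 hr compound exposure of wild-type HepG2 cells seeded at 2,000 per well and pre-incubated 5 hr.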

[11] = Caspase-3/7 induction in CHO-K1 cells by small molecules, qHTS cell viability counter screen (AID 1346979); also: nearly all actives have a fitted effect of over 35% in size; also: potency is read from the fitted curve at half-maximal effect
In short: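 CHO-K1 wt, 1,500 cells/well; 5hr pre-incubation 37C/5% CO2; compound pin transfer (DMSO); 16hr exposure; CellTiter-Fluor added, 1hr, fluorescence read.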

[12] = Caspase-3/7 induction in CHO-K1 cells by small molecules, qHTS assay (AID 1346980); also: nearly all actives have a fitted effect of over 15% in size
In short: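 Luminescent Caspase-Glo 3/7 read (30min, room temperature) quantified apoptosis induction. Cells were wild-type CHO-K1, treated with compound for 17hr at 37 C and 5% CO2.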

[13] = Caspase-3/7 induction in HepG2 cells by small molecules, qHTS cell viability counter screen (AID 1346981); also: series mostly up to about 92 µM; nearly all actives have a fitted effect of over 30% in size
In short: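 Fluorescence read-out of live-cell protease activity (CellTiter-Fluor) after 1 hr with reagent. This was measured in the same wells as the caspase-3/7 luminescence, on HepG2 cells exposed to DMSO-dissolved compounds for 16 hr at 37 C.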

[14] = biological target: Nuclear receptor subfamily 1 group I member 2 (Rattus norvegicus) (UniProt Q9R1A7); assay: Rat pregnane X receptor (rPXR) activation by small molecules, qHTS assay (AID 1346983); settings: rPXR luciferase reporter cells, One-Glo luminescence, 24 h; stronger effect = higher value; also: nearly all actives have a fitted effect of over 20% in size
In short: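 Luminescent readout (One-Glo luciferase, 30 min room temperature) followed 24 hr compound treatment at 37 C of rPXR cells plated 2,000 per well and preincubated 5hr; qHTS format with compounds delivered in DMSO.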

[15] = biological target: Cytochrome P450 2D6 (Homo sapiens) (UniProt P10635); assay: Cytochrome P450 Family 2 Subfamily D Member 6 (CYP2D6) small molecule antagonists: luciferase reporter qHTS assay (AID 1671196); also: nearly all actives have a fitted effect of over 50% in size; also: potency is read from the fitted curve at half-maximal effect
In short: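 Luminogenic proluciferin substrate, CYP2D6 enzyme; 10 min RT preincubation with compound, NADPH regeneration system added, 1 h RT. Stop/detection reagent, 20 min RT, luminescence read (RLU). Signal proportional to CYP activity.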

[16] = biological target: Cytochrome P450 2C19 (Homo sapiens) (UniProt P33261); assay: Cytochrome P450 Family 2 Subfamily C Member 19 (CYP2C19) small molecule antagonists: luciferase reporter qHTS assay (AID 1671197); also: nearly all actives have a fitted effect of over 65% in size; also: potency is read from the fitted curve at half-maximal effect
In short: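 Luminescent readout of CYP2C19 activity: luciferin product detected 20 min after adding detection reagent. Before that, compound and enzyme-substrate mix preincubated 10 min at room temperature; NADPH-regenerating system started a 1 h, 37C reaction. Ketoconazole as positive control.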

[17] = biological target: Nuclear receptor subfamily 1 group I member 2 (Homo sapiens) (UniProt O75469); assay: Human pregnane X receptor (PXR) small molecule agonists, qHTS assay (AID 1346982); also: nearly all actives have a fitted effect of over 35% in size; also: potency is read from the fitted curve at half-maximal effect
In short: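 HepG2 PXR-Luc reporter line, 5% charcoal-stripped FBS; 5 hr pre-incubation, compound (DMSO) 24 hr at 37 C/5% CO2; ONE-Glo 30 min RT; luminescence read-out.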

[18] = biological target: Progesterone receptor (Homo sapiens) (UniProt P06401); assay: qHTS assay to identify small molecule antagonists of the progesterone receptor (PR) signaling pathway (AID 1346795; active = well fitted inhibition curve with a large enough effect in the signal ratio in the repeat runs, not every such curve was filed as active; the % refers to the signal ratio; also: potency is read from the fitted curve at half-maximal effect)
In short: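 Beta-lactamase reporter, HEK293T PR-UAS-bla line; 2% charcoal-stripped FBS; 6 hr pre-incubation, 37C/5% CO2. Compound + R5020 1 nM final, 16 hr. LiveBLAzer B/G FRET substrate, 2 hr RT; fluorescence intensity read.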

[19] = qHTS assay to identify small molecule antagonists of the progesterone receptor (PR) signaling pathway - cell viability counter screen (AID 1346798); also: nearly all actives have a fitted effect of over 50% in size; also: potency is read from the fitted curve at half-maximal effect
In short: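 Luminescence readout (CellTiter-Glo, 30 min, RT) of viability in PR-UAS-bla HEK293T cells exposed to compound and R5020 agonist for 16 hr at 37C, 5% CO2; run in the same wells as the beta-lactamase reporter read.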
% is scaled to controls: 0 for no effect and ±100 for the full control effect.

Chain of Nuclear receptor subfamily 1 group I member 2 (Homo sapiens) (O75469 whole entry, looked up): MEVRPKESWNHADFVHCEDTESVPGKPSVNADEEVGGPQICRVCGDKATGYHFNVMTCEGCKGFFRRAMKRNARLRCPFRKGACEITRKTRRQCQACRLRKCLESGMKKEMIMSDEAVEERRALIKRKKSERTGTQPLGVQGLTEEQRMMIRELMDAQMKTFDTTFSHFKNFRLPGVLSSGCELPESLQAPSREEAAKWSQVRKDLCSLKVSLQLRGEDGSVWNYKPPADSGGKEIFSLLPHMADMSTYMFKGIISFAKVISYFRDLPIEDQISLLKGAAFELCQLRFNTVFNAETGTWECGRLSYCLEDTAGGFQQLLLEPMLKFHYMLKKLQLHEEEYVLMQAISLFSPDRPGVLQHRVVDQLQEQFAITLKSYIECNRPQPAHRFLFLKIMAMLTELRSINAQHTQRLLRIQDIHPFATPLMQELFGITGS
Chain of Cytochrome P450 2C19 (Homo sapiens) (P33261 whole entry, looked up): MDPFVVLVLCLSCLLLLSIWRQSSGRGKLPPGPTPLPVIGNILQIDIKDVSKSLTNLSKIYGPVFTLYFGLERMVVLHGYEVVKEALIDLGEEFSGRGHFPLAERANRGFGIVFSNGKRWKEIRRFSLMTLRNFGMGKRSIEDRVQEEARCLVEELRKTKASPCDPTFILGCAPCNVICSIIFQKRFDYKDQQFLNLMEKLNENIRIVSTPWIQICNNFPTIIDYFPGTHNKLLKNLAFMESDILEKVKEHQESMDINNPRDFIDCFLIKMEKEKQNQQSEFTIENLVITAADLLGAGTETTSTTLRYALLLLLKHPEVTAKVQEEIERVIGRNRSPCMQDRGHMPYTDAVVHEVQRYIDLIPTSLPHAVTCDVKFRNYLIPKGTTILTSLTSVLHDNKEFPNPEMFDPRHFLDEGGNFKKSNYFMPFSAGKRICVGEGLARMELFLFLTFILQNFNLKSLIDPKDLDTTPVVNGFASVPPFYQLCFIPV
Chain of Cytochrome P450 2D6 (Homo sapiens) (P10635 whole entry, looked up): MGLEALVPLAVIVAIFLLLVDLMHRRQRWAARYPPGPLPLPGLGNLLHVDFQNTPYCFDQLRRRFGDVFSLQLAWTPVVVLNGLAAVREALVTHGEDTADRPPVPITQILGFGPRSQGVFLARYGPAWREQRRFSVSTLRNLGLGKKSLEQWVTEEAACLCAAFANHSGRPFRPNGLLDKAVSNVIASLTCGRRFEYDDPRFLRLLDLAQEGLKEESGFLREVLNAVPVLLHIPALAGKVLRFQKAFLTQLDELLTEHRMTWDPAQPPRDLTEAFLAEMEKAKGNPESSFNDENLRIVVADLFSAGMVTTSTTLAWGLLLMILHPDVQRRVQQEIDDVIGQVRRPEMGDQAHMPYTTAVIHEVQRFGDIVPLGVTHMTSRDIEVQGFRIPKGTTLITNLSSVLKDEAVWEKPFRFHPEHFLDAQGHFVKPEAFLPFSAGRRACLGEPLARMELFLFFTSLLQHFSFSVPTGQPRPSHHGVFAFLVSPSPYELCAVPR
Chain of Thyrotropin-releasing hormone receptor (Homo sapiens) (P34981 whole entry, looked up): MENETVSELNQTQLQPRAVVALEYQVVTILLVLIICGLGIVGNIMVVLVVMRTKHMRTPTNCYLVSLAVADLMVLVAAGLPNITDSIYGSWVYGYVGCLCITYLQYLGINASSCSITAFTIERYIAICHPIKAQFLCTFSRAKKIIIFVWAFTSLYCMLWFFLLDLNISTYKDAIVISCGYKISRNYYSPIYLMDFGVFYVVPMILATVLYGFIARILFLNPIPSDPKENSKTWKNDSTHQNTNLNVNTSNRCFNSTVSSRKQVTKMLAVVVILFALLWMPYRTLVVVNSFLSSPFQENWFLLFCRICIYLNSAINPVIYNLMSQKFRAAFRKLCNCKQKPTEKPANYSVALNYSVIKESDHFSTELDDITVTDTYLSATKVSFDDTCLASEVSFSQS
Chain of Progesterone receptor (Homo sapiens) (P06401 whole entry, looked up): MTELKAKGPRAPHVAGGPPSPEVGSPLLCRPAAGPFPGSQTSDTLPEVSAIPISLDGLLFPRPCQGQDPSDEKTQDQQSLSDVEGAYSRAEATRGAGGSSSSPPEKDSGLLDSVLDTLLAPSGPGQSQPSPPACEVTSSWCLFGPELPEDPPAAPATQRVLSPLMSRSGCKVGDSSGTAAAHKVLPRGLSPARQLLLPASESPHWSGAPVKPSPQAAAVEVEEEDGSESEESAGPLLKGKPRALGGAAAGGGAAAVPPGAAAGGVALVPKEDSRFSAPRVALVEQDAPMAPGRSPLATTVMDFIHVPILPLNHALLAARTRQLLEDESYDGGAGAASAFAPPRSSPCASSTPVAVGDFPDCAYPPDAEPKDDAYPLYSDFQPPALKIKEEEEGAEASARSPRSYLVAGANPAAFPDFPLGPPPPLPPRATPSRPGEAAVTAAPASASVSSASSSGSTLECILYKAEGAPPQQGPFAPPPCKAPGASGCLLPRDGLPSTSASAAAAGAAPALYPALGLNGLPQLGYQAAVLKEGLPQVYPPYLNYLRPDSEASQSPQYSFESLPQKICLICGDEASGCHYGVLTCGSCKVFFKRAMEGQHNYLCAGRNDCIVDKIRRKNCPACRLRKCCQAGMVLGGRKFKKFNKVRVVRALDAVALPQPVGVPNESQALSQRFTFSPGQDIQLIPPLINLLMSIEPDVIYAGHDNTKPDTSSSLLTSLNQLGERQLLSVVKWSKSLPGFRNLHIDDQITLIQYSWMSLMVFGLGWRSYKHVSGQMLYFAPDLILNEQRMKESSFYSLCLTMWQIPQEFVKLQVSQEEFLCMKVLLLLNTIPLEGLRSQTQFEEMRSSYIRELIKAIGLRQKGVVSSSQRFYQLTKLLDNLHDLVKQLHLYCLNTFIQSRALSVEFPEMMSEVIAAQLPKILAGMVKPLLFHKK
Chain of Nuclear receptor subfamily 1 group I member 2 (Rattus norvegicus) (Q9R1A7 whole entry, looked up): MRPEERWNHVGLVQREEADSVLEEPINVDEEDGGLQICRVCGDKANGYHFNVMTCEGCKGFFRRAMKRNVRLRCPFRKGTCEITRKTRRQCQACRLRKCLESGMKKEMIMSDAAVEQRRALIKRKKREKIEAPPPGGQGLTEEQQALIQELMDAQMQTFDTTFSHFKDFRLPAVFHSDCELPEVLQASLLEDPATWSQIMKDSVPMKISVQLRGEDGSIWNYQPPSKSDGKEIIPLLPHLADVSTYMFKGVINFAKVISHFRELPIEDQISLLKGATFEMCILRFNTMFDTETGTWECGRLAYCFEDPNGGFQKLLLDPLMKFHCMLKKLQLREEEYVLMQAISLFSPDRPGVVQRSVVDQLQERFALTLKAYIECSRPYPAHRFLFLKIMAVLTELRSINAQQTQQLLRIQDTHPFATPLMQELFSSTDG

CC1COc2c(N3CCN(C)CC3)c(F)cc3c(=O)c(C(=O)O)cn1c23 (stereo not given)
inactive: Potency [1] | Potency [2] | Potency [3] | Potency [4] | Potency [5] | outcome [6] | Potency [7] | Potency [8] | Potency [9] | Potency [10] | Potency [11] | Potency [12] | Potency [13] | max activation [14] -3.36% | Potency [15] | Potency [16]

CCOc1ccc2c(c1)C(C)=CC(C)(C)N2
inactive: Potency [1] | Potency [2] | Potency [3] | Potency [4] | Potency [5] | Potency [7] | Potency [8] | Potency [9] | Potency [10] | Potency [13]
active: Potency [17] 60.8 µM and 54.5 µM | Potency [15] 11.2 µM and 10 µM

COc1ccc(COC(C)=O)cc1
inactive: Potency [1] | Potency [18] | Potency [19] | Potency [3] | Potency [4] | Potency [5] | Potency [9] | Potency [10] | Potency [11] | Potency [12] | Potency [13] | Potency [17] | Potency [15]
45.6 µM (active) and inactive: Potency [16]

CC(=O)C1=C(C)[C@@H]2C[C@@]3(C1)[C@H](C)CC[C@H]3C2(C)C
active: Potency [16] 93.5 µM and 39.9 µM
inactive: Potency [1] | Potency [18] | Potency [19] | Potency [3] | Potency [4] | Potency [5] | outcome [6] | Potency [7] | Potency [8] | Potency [9] | Potency [10] | Potency [11] | Potency [12] | Potency [13] | Potency [15]

Nc1cc(Cl)c(-c2cc(Cl)c(N)cc2Cl)cc1Cl
inactive: Potency [1] | outcome [6] | Potency [7] | Potency [8]
active: Potency [18] 2.73 µM | Potency [19] 38.5 µM and 43.3 µM | Potency [3] 30.6 µM and 21.7 µM | Potency [9] 50.1 µM and 68.6 µM | Potency [11] 30.6 µM and 54.5 µM | Potency [17] 24.3 µM and 19.3 µM | Potency [16] 10 µM and 7.1 µM

Nc1nc2ccccc2[nH]1
active: Potency [15] 62.5 µM
inactive: Potency [1] | Potency [18] | Potency [3] | Potency [4] | Potency [5] | outcome [6] | Potency [7] | Potency [8] | Potency [9] | Potency [10] | Potency [11] | Potency [12] | Potency [13] | Potency [17]

C/C=C/c1ccc(OCC)c(O)c1
inactive: Potency [1] | Potency [18] | Potency [19] | Potency [3] | Potency [4] | Potency [5] | outcome [6] | Potency [7] | Potency [8] | Potency [9] | Potency [10] | Potency [11] | Potency [12] | Potency [13] | Potency [17] | Potency [15]
